From PubChem BioAssay
In the library only some 2.4% were active in any assay of this set; here they are far more common.
LT uptake inh: inhibitors of anthrax lethal toxin internalization; Cells, anthrax lethal toxin internalization, FRET ratio (460/530); Potency, µM (doses to about 40 µM), actives largely listed as inhibitors; 70,000 tested, 0.67% active; AID 912; further: nearly all actives have a fitted effect of over 50% in size
AmpC inh no det: inhibitors of E. coli AmpC beta-lactamase without detergent. P00811. AmpC nitrocefin hydrolysis, absorbance 480 nm, no detergent. Potency, µM (top dose mostly 28.7 µM). 71,000 tested, 1.8% active. AID 585
Target sequence (P00811 whole entry, looked up): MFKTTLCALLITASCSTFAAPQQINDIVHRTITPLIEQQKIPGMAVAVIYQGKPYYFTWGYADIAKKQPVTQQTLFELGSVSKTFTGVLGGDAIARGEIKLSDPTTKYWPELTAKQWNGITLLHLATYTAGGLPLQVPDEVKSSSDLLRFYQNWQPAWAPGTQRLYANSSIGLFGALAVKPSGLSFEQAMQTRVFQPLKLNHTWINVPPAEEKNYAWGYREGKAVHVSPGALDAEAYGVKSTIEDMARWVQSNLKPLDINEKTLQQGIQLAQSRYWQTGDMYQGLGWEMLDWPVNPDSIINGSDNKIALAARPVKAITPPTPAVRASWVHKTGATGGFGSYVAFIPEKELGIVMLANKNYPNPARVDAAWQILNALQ
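AmpC, 20 mM phosphate pH 7.0; 15 min cpd preinc, RT; start with nitrocefin (800 uM stock); A480 kinetic read, 20 s intervals, 4 min. No-enzyme wells = negative control.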
Prx2 Sm inh: inhibitors of Schistosoma mansoni peroxiredoxin 2. S. mansoni Prx2 activity coupled to TGR/GSH (TGR is thioredoxin glutathione reductase), NADPH fluorescence loss, qHTS. Potency, µM. 65,000 tested, 0.07% active
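Purified S. mansoni TGR and Prx2 in pH 7.4 phosphate buffer with EDTA and Tween-20 were preincubated with compounds for 15 min. Further NADPH/GSH was added, then a 2.5 mM H2O2 aliquot initiated turnover, followed kinetically by NADPH fluorescence.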
AmpC det inh: AmpC beta-lactamase inhibition, detergent assay. P00811. purified AmpC, nitrocefin hydrolysis with detergent. Potency, µM (doses to about 28.7 µM). 71,000 tested, 0.09% active. AID 584; active means well fitted curve in the direction sought with a large enough effect; inconclusive means small, poorly fitted or top-dose-only effect
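E. coli AmpC (5.3 nM) in 20 mM phosphate pH 7.0 with 0.01% Triton X-100, preincubated 15 min RT with compound; nitrocefin (2 uL of 800 uM stock) hydrolysis followed by 480 nm absorbance every 20 s over 4 min.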
Each line names hits and unclear results; the compound was inactive in the other large screens; [ ] = remark or other dose. Unless noted, the call rests on the fitted dose curve.

COc1ccccc1CNC(=O)c1cc2c(=O)n(C)c3ccccc3c2n1C	AmpC inh no det 4µM[single pt active]
NC[C@@H]1O[C@H](O[C@H]2[C@H](O)[C@H](O[C@@H]3O[C@H](CO)[C@@H](O)[C@H](N)[C@@H]3O)[C@@H](N)C[C@H]2N)[C@@H](O)[C@H](O)[C@@H]1O	none
COCCCNC(=O)CCCn1c(=O)[nH]c2ccccc2c1=O	none
O=C(c1ccc(CS(=O)(=O)c2ccc(Br)cc2)o1)N1CCCC1	AmpC inh no det 4µM[single pt active]
OC(CN1C2=NCCCN2c2ccccc21)c1ccc(Cl)cc1 (stereo unspecified)	LT uptake inh inconclusive, AmpC inh no det 4µM[single pt active]
Nc1ccc(O)c(-c2nc3ccccc3s2)c1	LT uptake inh inconclusive, AmpC inh no det 0.4µM
CCOC(=O)c1cc(-c2ccc(F)cc2)n(CC(=O)Nc2nccs2)c1C	LT uptake inh 10µM, AmpC inh no det 3.2µM[single pt active]
O=C(Nc1ccc2snnc2c1)N1CCSCC1	none (no result: Prx2 Sm inh)
O=C(CCl)c1ccc(Cl)cc1Cl	LT uptake inh 5µM (no result: Prx2 Sm inh)
CC(C)CC(NS(=O)(=O)c1ccc2c(c1)oc(=O)n2C)C(=O)NCc1cccnc1 (stereo unspecified)	AmpC inh no det 3.98µM[single pt active]
Cn1nc(-c2ccc(Cl)cc2)c2cc(C(=O)NC3CC3)sc21	AmpC inh no det 4µM[single pt active]
O=C(Nc1ccccc1)c1ccccc1O	none
COc1ccc(CNc2ncncc2-c2cccc(NS(C)(=O)=O)c2)c(OC)c1	none
Cc1occc1C(=O)n1nnc2ccccc21	AmpC inh no det 10µM, AmpC det inh 10µM
Cc1ccsc1C=Nc1ccc(O)cc1	LT uptake inh inconclusive, AmpC inh no det 10µM
COc1ccc(C(=O)N2CCC3(CCN(Cc4ccccc4OC)CC3)CC2)cc1	LT uptake inh inconclusive
C[C@@H](C(=O)Nc1ccc2ccccc2c1)[C@H]1C[C@]1(C)[C@H](NC(=O)OCc1ccccc1)c1ccccc1	LT uptake inh inconclusive, AmpC inh no det 7.9µM
COCCn1c(=O)c(-c2ccc(OC)cc2)nc2cnc(N3CCNCC3)nc21	LT uptake inh inconclusive
CCOc1ccc2nc(NC(=O)Nc3cccs3)sc2c1	LT uptake inh inconclusive, AmpC inh no det 3.16µM[single pt active]
CN(C)c1ncc2ncc(=O)n(Cc3cccs3)c2n1	none
N#Cc1cccc(NC(=O)N2CCCC3(CCN(C(=O)c4cnccn4)CC3)C2)c1	none
CC(=O)OC1c2ccccc2C(=O)N1c1ccccc1C (stereo unspecified)	AmpC inh no det 4µM[single pt active]
Cc1ccc(-c2csc(NC(=O)c3cccc(S(=O)(=O)N4CCN(C)CC4)c3)n2)cc1	none
O=C(NCCN1CCOCC1)c1ccc(CS(=O)(=O)c2ccc(Br)cc2)o1	none
O=C(c1ccc(CS(=O)(=O)c2ccccc2)o1)N1CCOCC1	AmpC inh no det 2.5µM[single pt active]
COc1ccc(OC)c(-c2cc(C(=O)Nc3c(C)n(C)n(-c4ccccc4)c3=O)no2)c1	Prx2 Sm inh 7.08
COc1cccc(-c2ccc3ncnc(N(C)Cc4ccco4)c3c2)c1	LT uptake inh inconclusive, AmpC inh no det 6.3µM, AmpC det inh 10µM
COc1cccc(-c2ccc3ncnc(N4CCOCC4)c3c2)c1	AmpC inh no det inconclusive, AmpC det inh 10µM
FC(F)(F)c1ccccc1-c1ccc2ncnc(NCc3cccs3)c2c1	LT uptake inh inconclusive
CC(C)OC(=O)Nc1ccc(Oc2c(F)c(F)c(F)c(F)c2F)cc1	AmpC inh no det 16µM[single pt active] (no result: LT uptake inh)
COC(=O)[C@@H]1CC[C@H](C)[C@@H](c2ccc(C)cc2)N1C(=O)c1ccc(/C=N\OCC[C@@H]2C=C[C@H](OC(C)=O)[C@H](COC(C)=O)O2)cc1	none (no result: AmpC inh no det, Prx2 Sm inh, AmpC det inh)
COc1ccc2[nH]cc(CCNc3ccnc(-c4ccccc4C)n3)c2c1	LT uptake inh inconclusive
CC(=O)N[C@@H](c1ccccc1)[C@]1(C)C[C@H]1[C@@H](C)C(=O)Nc1ccc2ccccc2c1	none
COc1ccccc1S(=O)(=O)Cc1ccc(C(=O)NCCN2CCCCCC2)o1	AmpC inh no det 4µM[single pt active]
CCOc1ccc2nc(NC(=O)COC)sc2c1	none
NC(=O)C1=CN([C@@H]2O[C@@H](COP(=O)(O)OP(=O)(O)OC[C@@H]3O[C@H](n4cnc5c(N)ncnc54)[C@@H](OP(=O)(O)O)[C@@H]3O)[C@H](O)[C@@H]2O)C=CC1	none
CC1(C(=O)NC2CCCC2)CCC(=O)N1Cc1cccs1 (stereo unspecified)	none
CN1CCN(CCCNC(=O)c2cc3c(=O)n(C)c4ccccc4c3s2)CC1	LT uptake inh 10µM
CN1CC=C(c2c[nH]c3ccccc23)CC1	AmpC inh no det 4µM[single pt active]
N#CCCn1c(=O)c(-c2ccc(F)cc2)nc2cnc(Oc3ccccc3)nc21	LT uptake inh inconclusive
COc1cccc(-c2cc(NCc3ccccc3)ncn2)c1	AmpC inh no det 5µM, AmpC det inh 7.9µM
COC(=O)CN1C(=O)COc2ccc(Cl)cc21	AmpC inh no det 4µM[single pt active]
Cc1ccccc1NC(=O)CSc1nc(N)c(C#N)c(-c2cccs2)c1C#N	AmpC inh no det 10µM
COc1ccc(-c2nc3cnc(N4CCN(C)CC4)nc3n(-c3ccc(OC)cc3)c2=O)cc1	LT uptake inh inconclusive
Cn1c(C(=O)NCCc2c[nH]c3ccccc23)cc2sccc21	LT uptake inh inconclusive
O=c1c2ccccc2sn1-c1ccc(S(=O)(=O)N2CCCC2)cc1	LT uptake inh 0.13µM
CCOC(=O)c1c(C)[nH]c2ccc3c(c12)CN1CCc2cc(OC)ccc2[C@@H]1O3	LT uptake inh 2.5µM
Cc1ccc(N2C(=O)c3ccccc3C2Nc2ccccc2F)nc1 (stereo unspecified)	LT uptake inh inconclusive, AmpC inh no det 4µM[single pt active]
Cc1ncc(CSc2ccccc2N)c(CO)c1O	LT uptake inh inconclusive
O=C(Nc1nc(-c2cccs2)cs1)c1cccc(S(=O)(=O)N2CCCCC2)c1	LT uptake inh inconclusive, AmpC inh no det 7.9µM
Cc1ccc(-n2cnc3c(sc4nccc(N(C)C)c43)c2=O)cc1	LT uptake inh 6.31µM (no result: Prx2 Sm inh)
O=C(c1ccc(CS(=O)(=O)c2ccc(Br)cc2)o1)N1CCCCCC1	LT uptake inh inconclusive, AmpC inh no det 3.2µM[single pt active]
Cc1cc(C(=O)CSc2nc3ccccc3n2CCC#N)c(C)n1Cc1cccs1	AmpC inh no det 16µM
O=c1c(-c2ccc(Cl)cc2)coc2c(CN3CCOCC3)c(O)ccc12	LT uptake inh 6.3µM (no result: Prx2 Sm inh)
CCOC(=O)CNC(=O)C(Cc1ccccc1)NS(=O)(=O)c1ccc2c(c1)CCC(=O)N2 (stereo unspecified)	none
Cc1ccc2cccc(OC(=O)N(C)c3ccccc3)c2n1	LT uptake inh 16µM (no result: Prx2 Sm inh)
O=c1cc(-c2ccccc2O)oc2c1ccc1ccccc12	LT uptake inh inconclusive
COc1ccc(C(O)C(CN2CCOCC2)c2ccccc2)cc1F (stereo unspecified)	none
COC(=O)c1ccc(C(NC(=O)OCc2ccccc2)/C(C)=C/[C@@H](C)C(=O)N2CCN(C)CC2)cc1 (stereo partly specified)	none (no result: Prx2 Sm inh)
COc1ccc(CNC(=O)c2cc(-c3ccc(OC)c(OC)c3)on2)cc1	none
Cc1cc(NC(=O)c2noc3c2CCc2ccccc2-3)n(-c2ccccc2)n1	AmpC inh no det 2.5µM[single pt active]
COC(=O)C/C=C\[C@@H](C)[C@@H](/C=N\OC[C@@H]1O[C@H](c2ccccc2)C=C[C@@H]1Oc1ccc(OC)cc1)OC	none (no result: AmpC inh no det, Prx2 Sm inh, AmpC det inh)
C(#CC1C=CC2OC(c3ccccc3)OCC2O1)c1ccccc1 (stereo unspecified)	none (no result: AmpC inh no det, Prx2 Sm inh, AmpC det inh)
O=C(Cn1cc(C(=O)c2cccs2)c2ccccc21)NCc1ccc2c(c1)OCO2	LT uptake inh inconclusive, AmpC inh no det 2µM[single pt active]
